Compound activity deposited in PubChem BioAssay by National Center for Advancing Translational Sciences (NCATS).
Cycloheximide cs: counter-screen hit for Shiga toxin inhibitors, cycloheximide; cell reporter, cycloheximide protein synthesis inhibition counterscreen; max response, %; 300,000 tested, 12% active; AID 2314; in the data active = max response mostly above about 13%, no sharp cut-off; inactive = mostly below about 14%; also: read at 38.3 µM for the half of the compounds with a filed dose; 0% is about no effect
LASV entry inh: blocks Lassa virus binding to or entry into cells; Lassa virus pseudotype entry inhibition, cell reporter; Potency, µM (doses to about 37.9 µM), inactives show top-dose activity change, negative = inhibition, actives largely listed as inhibitors; 300,000 tested, 1.2% active; calls by dose curve; tested in HEK293 cells; also: potency is read from the fitted curve at half-maximal effect; % is scaled to controls: 0 for no effect and ±100 for the full control effect; nearly all actives have a fitted effect of over 50% in size
MARV entry inh: blocks Marburg virus binding to or entry into cells. Marburg virus pseudotyped entry inhibition, cell reporter. Potency, µM (highest dose often 37.8 µM), for inactives: top-dose activity change, negative = inhibition, usual class: inhibitors. 300,000 tested, 1.8% active. AID 540276; calls by dose curve; tested in HEK293 cells; also: potency is read from the fitted curve at half-maximal effect; % is scaled to controls: 0 for no effect and ±100 for the full control effect
Shiga inhibitor: blocks Shiga toxin action in Vero cells; 290,000 tested, 9.2% active; inhibition, % at 38.7 µM; AID 2315; Vero cells, Shiga toxin protein synthesis inhibition reporter; in the data active = inhibition mostly above about 28%, no sharp cut-off; inactive = mostly below about 43%; also: 0% is about no effect
AMA1-RON2 inh: disrupts binding of P. falciparum AMA1 to RON2; AlphaScreen AMA1-biotinylated RON2 peptide binding; Potency, µM (titrated, usually from 58.2 µM), without a hit: top-dose activity change, negative = inhibition, actives largely listed as inhibitors; 360,000 tested, 0.2% active; AID 720542; active = well fitted inhibition curve with a large enough effect; inconclusive = small, poorly fitted or top-dose-only effect; inactive = no such curve, though single readings can be large or run the other way;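 also: potency is read from the fitted curve at half-maximal effect; 0% = vehicle wells and -100% = peptide control; nearly all actives have a fitted effect of over 45% in size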
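AMA1 (3D7) with his tag at 25 nM final met compounds first, then biotinylated RON2 peptide at 25 nM; detection used donor plus acceptor beads, 10 µg/mL apiece, read by AlphaScreen after 30 min at room temperature.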
* = called active by the depositor; i = inactive; u = inconclusive; x = not tested or not shown; [ ] = dose if it differs, or a comment. Many of the other results were omitted from the sample, so hits are more common in it than they were.

SMILES	Cycloheximide cs	LASV entry inh	MARV entry inh	Shiga inhibitor	AMA1-RON2 inh
Cc1ccc(C)c2c1[nH]c1ccc([N+](=O)[O-])cc12	-4	u	-16%	-12	-17%
COc1ccc(-c2nc(-c3ccccc3OC)no2)cc1OC	66*	20%	28%	162*	-6%
CCc1cc(C(c2ccc(F)cc2)N2CCOCC2)c(NC(=O)c2ccccc2)s1 (stereo unspecified)	16	u	20%	21	-1%
O=C(Nc1ccccc1F)c1ccc(Cn2cc(Cl)cn2)cc1	28*	-6%[46.1 µM]	1%[46.1 µM]	50	-2%
CC(O)(c1cccc(F)c1)c1nc(-c2ccc(Cl)cc2)cs1 (stereo unspecified)	x	x	x	x	-2%
CC(=NOC(=O)c1ccc(F)cc1)c1nccs1	x	x	x	x	16%
CC(C)CC(=O)c1c[nH]c(C(=O)NCCCN2CCOCC2)c1	6	1%	0%	-3	-7%
COc1ccc(CCn2c(C)cc(C(=O)CN3C(=O)C(=O)N(C4CCCC4)C3=O)c2C)cc1OC	x	-16%	u	x	-16%
CCOc1ccc2nc(NC(=O)c3cccnc3)sc2c1	75*	u	u	122*	-4%
N=c1c2c(-c3ccccc3)c(-c3ccccc3)oc2ncn1CCCN1CCOCC1	-6	u	8.2µM*	-9	-18%
COc1ccc(N2CCN(S(=O)(=O)c3cn(C)cn3)CC2)cc1	-3	22%[46.1 µM]	1%[46.1 µM]	9	4%
COCCn1c(CCC(=O)Nc2ccc(OC)c(OC)c2)nc2cccnc21	x	u	9%[46.1 µM]	x	x
O=C(O)c1ccc(N=Cc2c(O)ccc3oc4c(c23)CCCC4)cc1	17*	x	x	31	46%
CCOC(=O)c1c(O)cc(C)cc1Nc1ccccc1	11	-3%[46.1 µM]	u	-2	20%
Cc1ccc(CNC(=O)NC2CCCCC2)cc1	16*	-24%	17%	55*	3%
CCc1nc(SCc2cc(Cl)ccc2OC)n[nH]1	-2	4%	0%	-3	11%
CC1CCCN(C(=O)CSc2cnc3ccccc3n2)C1 (stereo unspecified)	58*	-26%	11%	111*	-4%
COc1cccc(NC(=O)N2CCCC2)c1	27	x	x	54*	-1%
CCCCn1c(N)c(N(CCOC)C(=O)CN(C)CC(=O)Nc2ccc(Cl)c(Cl)c2)c(=O)[nH]c1=O	x	x	x	x	-2%
COc1ccc(CC(=O)NNC(=O)c2ccc(NC(C)=O)cc2)cc1	-4	-2%	u	-3	29%
CCc1ccc(C2CC(=O)c3c([nH]c(C(=O)OC4CCC(C)CC4)c3C)C2)cc1 (stereo unspecified)	x	-2%[46.1 µM]	11%[46.1 µM]	x	x
CC1(C)OC(=O)N(c2ccccc2)C12C=Cc1cc(Br)ccc1O2 (stereo unspecified)	-2	-11%	18µM*	-13	4%
COc1ccc(-n2c(C)c(C)c3c(NCCO)ncnc32)cc1	33*	u	u	59*	-14%
S=C(NCCc1c[nH]c2ccccc12)NC1CCCCC1	16	2%	14%[46.1 µM]	60	-14%
CC(=O)CC(C)(C)NC(C)=S	-3	-6%	-16%	-6	10%
SMILES	Cycloheximide cs	LASV entry inh	MARV entry inh	Shiga inhibitor	AMA1-RON2 inh
CCN(CC)c1ccc(C(=O)OCC(=O)Nc2ncccn2)cc1	x	-1%[46.1 µM]	u	x	1%
CC(=O)c1ccc(-c2ccc(C(=O)NCC3CCCO3)o2)cc1 (stereo unspecified)	x	-18%[46.1 µM]	-2%	x	-9%
CCOc1ccc(CCNc2ncnc3onc(-c4ccc(Cl)cc4)c23)cc1OCC	x	u	7.9µM*	x	x
CCOc1ccccc1-c1noc(CSc2nnc(-c3ccccc3)n2-c2ccc(OC)cc2)n1	x	-2%[46.1 µM]	u	x	x
CC(C)(CO)NCc1c(OCc2ccc(Cl)cc2)ccc2ccccc12	-7	2.5µM*	u	x	0%
Cc1ccc(N2CC(NC(=O)C(=O)c3c[nH]c4ccccc34)CC2=O)cc1 (stereo unspecified)	x	2%[46.1 µM]	x	x	x
CC1=C(C(=O)N2CCOCC2)CC(CC(=O)NC2CCCCC2)C(=O)N1CCCN1CCCC1=O (stereo unspecified)	x	x	x	x	3%
Cc1ccc(OCC(=O)c2cc(C)n(C)c2C)c([N+](=O)[O-])n1	29*	u	4%	80*	-8%[11.6 µM]
CCSc1ccc(-c2ccco2)nn1	48*	15%	u	85*	-8%
O=C(Nc1ccc2c(c1)OCO2)c1nn(-c2ccccc2)c(=O)c2ccccc12	-4	u	-8%	-8	29%
COc1ncnc(-c2ccccc2)c1-c1ccccc1	x	x	x	x	7%
Cc1cccc(N2CCN(Cc3nc(-c4ccccc4Cl)oc3C)CC2)n1	-1	-15%[46.1 µM]	u	-2	-13%
CC1(C)C(=O)C=C[C@]2(C)[C@H]3CC[C@@]4(C)[C@H](c5ccoc5)OC(=O)[C@H]5O[C@]54[C@]3(C)[C@H](O)C[C@@H]12	21*	u	u	46	-8%
c1ccc(-c2nccc(-c3ccc(-n4cnc5ccccc54)cc3)n2)cc1	-4	-16%	-24%	-23	-17%
COC(=O)Nc1ccc(SCC(=O)c2ccccc2)cc1	51*	14%[46.1 µM]	6%[46.1 µM]	62*	37%
CCCCOc1[nH]c2nc(-c3ccco3)n(Cc3ccco3)c(=N)c2c1C#N	16*	0%	6%	6	-10%
Cc1ccc(-c2nc3cccnc3s2)cc1NS(=O)(=O)c1ccc2c(c1)OCCO2	40*	x	x	19*	2%
CCOc1ccc(-n2cc(C(=O)NCc3ccco3)c3cc(OC)c(OC)cc3c2=O)cc1	-2	u	u	-8	16%
CCCCc1nc2cc(C(=O)N3CCNC(=O)C3CC(=O)OC)ccc2o1 (stereo unspecified)	15*	3%	13%	8	-1%
CCN(CC(O)Cn1c2ccccc2c2ccccc21)S(=O)(=O)c1ccc(F)cc1 (stereo unspecified)	7	-3%	u	-17	-7%
COCCCNC(=O)CCN1N=C(c2ccccc2)CCC1=O	-2	x	x	7	1%
COc1ccccc1C(=O)NNC(=O)c1ccc(F)cc1	57*	8%	15%	65*	5%
Cc1cc([N+](=O)[O-])ccc1NC(=O)/C=C/c1cccs1	42*	23%	18%	59*	-8%
CCOC(=O)c1c(NC(=O)CSC2=NN3CCCC(=O)N=C3S2)sc2c1CCCCC2	7	19%	2%	-6	-3%
COc1cc(/C=N/Nc2nc(N3CCCC3)nc(N3CCCC3)n2)ccc1O	1	-19%	-4%	23	17%
SMILES	Cycloheximide cs	LASV entry inh	MARV entry inh	Shiga inhibitor	AMA1-RON2 inh
CCOC(=O)c1nn(-c2ccc(C)cc2)cc1C(=O)c1ccccc1	68*	10%	u	113*	-1%
COC(=O)N[C@H](CC(C)=O)c1cccc(F)c1	x	x	-7%[14.2 µM]	x	x
O=C(NCCc1ccccc1)c1cccnc1	37*	u	15%[46.1 µM]	63*	-20%
C=CCN(CC=C)CC(O)Cn1c2ccccc2c2ccccc21 (stereo unspecified)	-6	u	8.2µM*	5	2%
CCN(CC)c1ccc(/C=C/c2cc(-c3ccccc3)c3ccccc3n2)cc1	16*	x	x	24	90%
NNC(=O)c1cc2ccccc2[nH]1	5	u	u	11	82%
CCOc1ccc(C(=O)C(CN2CCOCC2)c2ccccc2)cc1 (stereo unspecified)	-3	26µM*	6.5µM*	15	-15%
COc1ccc(C(c2c(NC(=O)c3ccco3)sc(C)c2C)N2CCOCC2)cc1 (stereo unspecified)	x	u	-16%	x	4%
C/C(=N\NC(=O)c1ccc(Cn2cc(Br)cn2)o1)c1ccc(NC(=O)c2ccoc2C)cc1	39*	-25%	u	65*	12%
C/C(=N/NC(=O)c1ccccn1)c1ccc(O)cc1	32*	x	x	60*	110%
